# Laboratory results: publication PMC5540273 (PLoS ONE, 2017)
# Experiments:
# Conditions in all cases: concentration: 1 μM,replicates: in singlicate; n = 1
# ERK1 = tested on: T1, ERK1
# T1 construct: gene MAPK3
# ERK2 = tested on: T2, ERK2
# T2 construct: gene MAPK1
# ERK3 = tested on: T3, ERK3
# T3 construct: gene MAPK6
# ERK4 = tested on: T4, ERK4
# T4 construct: gene MAPK4
# ERK5 = tested on: T5, ERK5
# T5 construct: gene MAPK7
# ERK8 = tested on: T6, ERK8
# T6 construct: gene MAPK15
# ERN1 = tested on: ERN1
# FAK = tested on: T7, FAK
# T7 construct: gene PTK2
# FER = tested on: FER
# FES = tested on: FES
# 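Further: KINOMEscan kinase panel screen.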
Structure (SMILES),%Inh (ERK1) [%],%Inh (ERK2) [%],%Inh (ERK3) [%],%Inh (ERK4) [%],%Inh (ERK5) [%],%Inh (ERK8) [%],%Inh (ERN1) [%],%Inh (FAK) [%],%Inh (FER) [%],%Inh (FES) [%]
O=C(NCC1CC1)c1ccc(-c2cc(C(=O)NC3CC3)ccc2F)cc1 [GW810445],0,0,0,0,1,0,0,3,0,0
O=C1NCCc2[nH]c(-c3ccncc3)cc21,13,28,0,0,0,93.1,8,0,4,30
Cc1cccc2c(-c3ccncc3)c(-c3ccc(F)cc3)nn12.Cl [GW461487],0,0,5,15,0,0,7,0,4,0
C[C@@H](Oc1cc(-n2cnc3cc(-c4cnn(C)c4)ccc32)sc1C(N)=O)c1ccccc1Cl [GSK580432],0,0,10,10,0,64,3,0,38,18
C[C@@H](Oc1cc(-n2cnc3cc(-c4ccncc4)ccc32)sc1C(N)=O)c1ccccc1Cl [GSK479719],0,0,0,0,0,85,16,0,13,18
CCCC(=O)Nc1n[nH]c2ncccc12 [SB-601436],0,0,0,0,0,0,0,0,0,12
COc1cccc(OC)c1C(=O)Nc1cccc(-c2nn3ccccc3c2-c2ccnc(Nc3cccc(F)c3)n2)c1 [GSK361065],1,6,1,9,2,3,10,1,24,20
CS(=O)c1ccc(-c2coc3ccc(-c4n[nH]c(=O)o4)cc23)cc1 (centres unmarked),7,1,0,0,0,44,0,0,0,0
CCn1c(-c2nonc2N)nc2cncc(CNC3CCNCC3)c21.Cl [SB-747651],0,0,6,0,0,16,2,0,2,0
CCn1c(-c2nonc2N)nc2cncc(Br)c21 [SB-738004],0,6,0,19,6,0,19,9,10,8
Nc1nccc(-c2ccc3c(N)n[nH]c3c2)n1 [GSK1034945],0,0,0,8,0,49,0,0,0,0
O=c1[nH]cc(-c2ccc(O)cc2)c2sc(-c3ccncc3)cc12 [GSK1033723],0,0,11,1,0,0,0,0,1,13
CSc1nccc(-c2c(-c3ccc(F)cc3)ncn2CCCN2CCOCC2)n1.Cl [SB-217146],0,0,0,0,0,0,33,0,0,3
COc1cccc(C2=C(Nc3cccc(Cl)c3)C(=O)NC2=O)c1 [SB-341556],3,0,0,17,0,71,10,0,0,0
CS(=O)(=O)c1cccc(CNc2nc(Nc3ccc4c(c3)[C@@H]3C[C@@H]4CNC3=O)ncc2C(F)(F)F)c1,24,44,0,0,7,99.6,17,100,93.4,85
FC(F)(F)c1cc(Br)cc(Nc2nccc(-c3cnn4ncccc34)n2)c1 [GW810578],0,25,16,0,0,99.5,59,18,0,0
Cl.Cl.NC[C@H](CC1CCCCC1)NC(=O)c1ccc(-c2ccnc3[nH]ccc23)s1 [GSK1581428],18,31,0,0,0,78,6,48,14,5
C[C@@H]1CCN(C(=O)N2CCCC2)C[C@@H]1N(C)c1ncnc2[nH]ccc12,0,14,0,10,0,34,3,97.3,36,34
c1ccc(Oc2ccc(Nc3ccnc4ccc(-c5ccccn5)cc34)cc2)cc1 [GW407034],0,83,4,0,0,31,0,0,18,0
NC(=O)c1ccc(-c2cc3ncnc(SCC(=O)O)c3s2)cc1,0,4,0,0,0,63,0,0,0,16
CC(C(=O)NC1CCN(c2ccnc(Nc3ccc(F)cc3)n2)C1)c1ccc(Cl)cc1 (centres unmarked) [GSK1379713],0,0,0,0,0,0,0,0,46,1
CN(c1ccc2c(c1)nc(NCc1ccc(F)cc1)n2C)c1ccnc(Nc2ccc(CS(C)(=O)=O)cc2)n1.Cl [GW813244],3,0,0,0,0,29,28,22,20,0
OCCn1cc(-c2cnc3nnn(Cc4ccc5ncccc5c4)c3n2)cn1,0,0,0,18,3,9,0,0,0,0

Structure (SMILES),%Inh (ERK1) [%],%Inh (ERK2) [%],%Inh (ERK3) [%],%Inh (ERK4) [%],%Inh (ERK5) [%],%Inh (ERK8) [%],%Inh (ERN1) [%],%Inh (FAK) [%],%Inh (FER) [%],%Inh (FES) [%]
Cn1ccc2ncnc(Oc3ccc(NC(=O)Nc4ccnc(C(F)(F)F)c4)c(Cl)c3)c21,0,0,0,0,0,0,11,0,0,10
Cc1nnc(-c2ccc3occ(-c4ccc(S(C)=O)cc4)c3n2)o1 (centres unmarked),0,19,0,0,0,0,0,0,0,15
COC(=O)Nc1nc2cc(Oc3ccc(NC(=O)Nc4cc(C(F)(F)F)ccc4Cl)cc3)ccc2[nH]1.Cl [GW697465],0,0,6,0,0,90.9,0,0,24,0
COc1cc2nccc(Nc3ccc(Oc4ccccc4)cc3)c2cc1OC.Cl [GI261656],0,0,17,0,0,0,29,0,33,0
CN1CCN(CCCNc2nccc(-c3c(-c4ccc(F)cc4)nn4cc(C(N)=O)ccc34)n2)CC1 [GW622475],0,2,5,36,0,0,35,0,26,0
C[C@@H]1CNc2c(sc3ccc4nc(-c5ccc(O)cc5)ccc4c23)C(=O)N1,0,16,0,13,8,3,10,6,0,4
COC(=O)c1cccc(NC(=O)NC2CCN(c3ccnc(NCc4ccc(F)cc4)n3)CC2)c1 [GSK1379860],0,14,14,0,22,35,0,0,10,1
Cc1n[nH]c2cc(Nc3ccnc(Nc4cccc(CN5CCOCC5)c4)n3)ccc12 [GW682569],0,0,0,22,7,0,24,0,8,0
CCN1CCN(CCCC(=O)Nc2n[nH]c3nc(-c4ccc(O)cc4)c(Br)cc23)CC1 [SB-731579],0,0,0,0,87,56,0,0,0,0
Cc1ccc2c(-c3ccnc(Nc4ccc(C(F)(F)F)cc4)n3)cnn2n1 [GW819776],19,3,22,0,0,99.4,17,13,18,10
Cn1ccc2ncnc(Oc3ccc(NC(=O)Nc4cc(C(C)(C)C)on4)c(Cl)c3)c21,9,5,8,9,6,65,49,0,0,25
CC(C)S(=O)(=O)N1CCN(Cc2ccc3c(c2)nc(NC(=O)c2ccsc2)n3C[C@H](O)c2ccccc2)CC1 [GW635815],0,0,1,0,0,0,4,29,39,15
COc1cccc(CNC(=O)NC2CCN(c3ccnc(Nc4cc(OC)c(OC)c(OC)c4)n3)C2)c1 (centres unmarked) [GSK1379765],0,0,33,0,0,0,3,0,26,0
Cl.Nc1n[nH]c2cc(-c3ccccn3)ccc12 [GSK2189892],0,0,0,31,0,0,0,0,13,0
Cn1ccc2ncnc(Oc3ccc(NC(=O)Nc4cccc(C(F)(F)F)c4)c(Cl)c3)c21,0,18,0,10,12,11,15,41,0,9
C[C@@H]1CNc2c(sc3ccc4nc(-c5ccncc5)ccc4c23)C(=O)N1,0,6,0,16,15,24,0,0,20,9
Cc1ccc(C(=O)Nc2ccc(Oc3ccc4nc(NC(=O)C5CC5)cn4c3)c(F)c2)c(=O)n1-c1ccccc1,0,0,0,0,0,34,0,3,75,48
Cn1ccc2ncnc(Oc3ccc(NC(=O)Nc4cnn(C(C)(C)C)c4)c(Cl)c3)c21,19,4,0,1,7,25,26,0,0,13
Cc1ccn2nc(-c3ccc(F)cc3)c(-c3ccncc3)c2c1.Cl [GW457859],0,0,1,15,8,0,0,0,2,0
COC(=O)c1cccc(NC(=O)NC2CCN(c3ccnc(Nc4cc(OC)c(OC)c(OC)c4)n3)C2)c1 (centres unmarked) [GSK1379767],0,0,19,0,0,0,4,0,17,15
CN(c1cccc(CNc2nc(Nc3ccc4c(c3)CC(=O)N4)ncc2C(F)(F)F)c1)S(C)(=O)=O,3,41,0,0,18,79,11,,65,62
O=C(Nc1ccc(Oc2ccc3nc(NC(=O)C4CC4)cn3n2)c(F)c1)c1cccn(-c2ccccc2)c1=O,0,10,0,5,21,9,0,13,37,13
O=C(Nc1cccc(C(F)(F)F)c1)c1cccc(Oc2ccc3nccn3n2)c1,7,7,0,2,22,4,29,38,5,0

Structure (SMILES),%Inh (ERK1) [%],%Inh (ERK2) [%],%Inh (ERK3) [%],%Inh (ERK4) [%],%Inh (ERK5) [%],%Inh (ERK8) [%],%Inh (ERN1) [%],%Inh (FAK) [%],%Inh (FER) [%],%Inh (FES) [%]
CS(=O)(=O)Nc1ccc(-c2ccnc3[nH]ccc23)cc1 [GSK993273],0,0,0,13,0,0,25,0,16,0
O=C(Nc1ccccc1)c1cccc(Oc2ccc3nccn3n2)c1,0,0,0,77,0,0,22,0,2,6
Cn1cc(-c2cccc3c(N)c(C(N)=O)nnc23)cn1,5,27,0,0,0,0,33,21,8,8
Cc1cccc(-c2nc(Nc3ccncc3)c3sccc3n2)n1 [GW869641],5,18,3,26,0,2,32,2,9,7
N#Cc1cccc(C(=O)NC2CCN(c3ccnc(Nc4ccc(F)cc4)n3)C2)c1 (centres unmarked) [GSK1379708],0,10,9,0,0,0,0,0,30,2
CC(C)c1nc(-c2cccc(NS(=O)(=O)c3ccccc3)c2)c(-c2ccnc(Nc3ccc4c(c3)CN(C)CC4)n2)s1 [GSK1649598],0,0,0,43,11,0,63,0,23,0
NC(=O)Nc1sc(-c2ccc(F)cc2)cc1C(N)=O [GW789449],0,16,0,0,10,10,27,5,0,11
COc1cc(Nc2nccc(N3CCC(NC(=O)c4cccc(C#N)c4)C3)n2)cc(OC)c1OC (centres unmarked) [GSK1379751],0,0,3,0,0,0,0,0,0,0
COc1cc2c(Nc3ccc(NC(=O)c4ccccc4)cc3)ncnc2cc1OCCCN1CCOCC1 [GSK301329],4,3,0,0,0,0,46,0,4,0
Cn1ccc2ncnc(Oc3ccc(NC(=O)Nc4cccc(C(F)(F)F)c4)c(F)c3)c21,0,19,0,14,11,74,0,34,28,0
CCNCC(Cc1ccccc1)NC(=O)c1cc(Br)c(-c2ccnc3[nH]ccc23)s1.Cl.Cl (centres unmarked) [GSK1383280],19,0,4,32,0,3,12,2,0,0
C[C@@H](Oc1cc(-n2cnc3ccc(-c4ccncc4)cc32)sc1C(N)=O)c1ccccc1Cl [GSK483724],5,0,0,0,0,55,3,0,39,4
CC(=O)Nc1nc2cnc(Nc3cc(NC(=O)c4cccc(CC(C)(C)C#N)c4)ccc3C)nc2s1,1,15,0,4,9,53,0,8,0,0
CN(c1ccccc1CNc1nc(Nc2ccc3c(c2)CC(=O)N3)ncc1C(F)(F)F)S(C)(=O)=O,68,82,0,5,24,95.8,0,,82,70
COc1ccc(Nc2nccc(N3CCC(NC(=O)c4cccc(C#N)c4)C3)n2)cc1 (centres unmarked) [GSK1379730],1,26,0,0,0,30,0,0,27,0
CNC(=O)c1ccccc1Nc1nc(Nc2cccc(CS(C)(=O)=O)c2)ncc1C.O=CO [GSK1520489],46,60,35,35,0,80,58,99.9,96,38
Cn1ccc2ncnc(Oc3ccc(NC(=O)Nc4cncc(C(F)(F)F)c4)c(Cl)c3)c21,0,0,0,0,0,0,0,0,0,0
CC(=O)c1c(-c2ccncc2)[nH]c(-c2ccncc2)c1C [GW493036],3,0,0,0,0,96.5,0,0,2,0
Cl.c1ccc(Oc2ccc(Nc3ccnc4cc(-c5ccc(CN6CCNCC6)o5)ccc34)cc2)nc1 [GW567142],0,0,0,30,0,0,0,9,4,0
Cc1ccc(CC(=O)N2CCc3cc(-c4cn(C)c5ncnc(N)c45)ccc32)cc1 [GSK2634758],12,6,0,0,0,0,11,0,19,0
CN1CCN(CCNc2nc3cc(Oc4ccc(NC(=O)Nc5cc(C(F)(F)F)ccc5F)cc4)ccc3[nH]2)CC1.Cl.Cl [GW768504],0,0,0,0,0,69,0,11,20,9
